hcDAF12 agonist – activators of H. contortus DAF-12 nuclear receptor; HEK293 hcDAF-12 lit1-tk-luc reporter, luminescence; 0% DMSO, 100% Δ7-dafachronic acid; activation, % at 6.8 µM; 1.4% of 370,000 active; AID 652067;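 active = activation above the mean of all tested compounds plus 3 SD, cut at about 5.5% in these data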
hgDAF-12 ag – agonists of H. glycines DAF-12 nuclear receptor; HEK293 GAL4-hgDAF12 UAS-luciferase reporter, agonist luminescence; normalized to butyrate control; activation, % at 6.8 µM; AID 687014; 1.8% of 370,000 active;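 active = activation above a cutoff set at the mean of all screened compounds plus 3 SD, cut at about 10% in these data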
ssDAF-12 act – activates DAF-12 receptor from parasite S. stercoralis; 1% of 370,000 active; HEK293 ssDAF-12/GRIP1 lit1-tk-luc reporter, luminescence; % of 3 µM dafachronic acid response; AID 652126; activation, % at 6.8 µM;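 active = activation above the mean over all tested compounds plus 3 SD, cut at about 0.9% in these data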
FXN GAA850 act – increases GAA850 frataxin promoter reporter activity | HEK293 lucGAA850 FXN promoter luciferase reporter, 24 h; percent of 10 µM SAHA response | activation, % at 6 µM | 0.56% of 360,000 active | AID 540364;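 active = activation above the average of all compounds screened plus 3 SD, cutoff fixed separately per campaign, cut at about 7.5% in these data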
DAX1 inh-1 – inhibits human nuclear receptor DAX1. P51843. HEK293 Gal4-DAX1 luciferase reporter, luminescence. inhibition, % at 6.75 µM. 0.99% of 340,000 active;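 active = inhibition above the mean over all tested compounds plus 3 SD, cut at about 4.2% in these data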;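 also: inhibition shows as a rise in luminescence from relieved DAX1 repression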
Target sequence (P51843 207-470 limits assumed): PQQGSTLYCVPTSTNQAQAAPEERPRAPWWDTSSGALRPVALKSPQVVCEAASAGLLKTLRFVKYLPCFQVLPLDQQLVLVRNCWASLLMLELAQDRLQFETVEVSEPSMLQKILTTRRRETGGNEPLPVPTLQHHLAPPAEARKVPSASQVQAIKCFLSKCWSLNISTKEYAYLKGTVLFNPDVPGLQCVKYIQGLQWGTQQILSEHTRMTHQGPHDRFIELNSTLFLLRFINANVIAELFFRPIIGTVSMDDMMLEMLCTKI
DAX1 inh-2 – blocks DAX1 repression of SF-1 activated StAR promoter; AID 652010; 1.1% of 370,000 active; inhibition, % at 6.8 µM; HEK293T StAR-luciferase reporter, SF-1/DAX-1 repression relief;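 active = inhibition above the mean over all tested compounds plus 3 SD, cut at about 3.6% in these data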;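 also: higher inhibition means more luminescence from relief of DAX-1 repression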
LXRb hcDAF ctr – counter-screen for hcDAF-12 agonists: agonists of human LXR-beta. activation, % at 6.8 µM. shares compounds with hcDAF12 agonist. 3,400 tested, under 10 active. HEK293 Gal4-LXR tk-luc reporter, luminescence, 24 h; normalized: DMSO 0%, positive control 100%. AID 743027;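 active = mean percent activation of the reporter above a cutoff set as the average over tested compounds plus their standard deviation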
Target sequence (P55055 whole entry, looked up, the tested form may be a part): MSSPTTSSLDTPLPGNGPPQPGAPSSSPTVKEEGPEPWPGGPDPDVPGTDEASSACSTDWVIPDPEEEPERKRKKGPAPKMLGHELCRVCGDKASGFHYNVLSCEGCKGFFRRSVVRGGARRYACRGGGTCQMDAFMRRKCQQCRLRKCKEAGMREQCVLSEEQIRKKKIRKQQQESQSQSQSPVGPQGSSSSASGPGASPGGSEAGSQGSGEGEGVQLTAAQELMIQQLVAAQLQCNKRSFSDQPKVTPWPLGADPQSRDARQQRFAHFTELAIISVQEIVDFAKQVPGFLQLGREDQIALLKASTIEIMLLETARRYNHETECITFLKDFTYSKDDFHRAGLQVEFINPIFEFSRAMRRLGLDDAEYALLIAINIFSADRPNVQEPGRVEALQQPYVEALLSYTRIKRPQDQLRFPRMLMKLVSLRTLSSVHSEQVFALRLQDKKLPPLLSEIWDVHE
hcDAF12 conf – hcDAF-12 agonism, confirmation assay; shares compounds with hcDAF12 agonist; HEK293 hcDAF-12 lit1-tk-luc reporter, luminescence; % of Δ7-dafachronic acid response; 61% of 3,400 active; activation, % at 6.8 µM;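 active = mean activation across triplicate tests above the threshold derived from the earlier primary screen, cut at about 5.5% in these data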
Each line names hits and unclear results; the compound was inactive in the other large screens (follow-up assays come after a bar, where shown). Rows were chosen to be rich in hits. Some 4.5% of all compounds tested hit in one or more screens of this group.

Cc1nn(-c2cccc(C(F)(F)F)c2)c(Cl)c1/C=N/Nc1cccc(C(=O)O)c1	hcDAF12 agonist 10.5, hgDAF-12 ag 13.2, DAX1 inh-2 3.7 | LXRb hcDAF ctr inactive | hcDAF12 conf 9.5
Cc1cccc(-c2cc3c(N=O)c4ccccc4c-3n[nH]2)c1	hcDAF12 agonist 12, hgDAF-12 ag 17, ssDAF-12 act 1.2, DAX1 inh-1 6.9, DAX1 inh-2 3.9 | LXRb hcDAF ctr inactive | hcDAF12 conf 17
CCn1c(=O)c(C(=O)Nc2ccc(C)cc2)c(O)c2ccccc21	hcDAF12 agonist 8.7 | LXRb hcDAF ctr inactive | hcDAF12 conf inactive
COC(=O)[C@]12C[C@H](CC(=O)NCc3cccc(C(F)(F)F)c3)C(=O)N(Cc3ccc4c(c3)OCO4)C1=C[C@H](C(C)(C)C)O[C@@H]2C	none (no result: FXN GAA850 act, DAX1 inh-1)
Nc1nc(-c2ccccc2)ns1	hcDAF12 agonist 6.9 | LXRb hcDAF ctr inactive | hcDAF12 conf 6.1
CC(=O)NCc1ccc(S(=O)(=O)N/N=C/c2ccc(Br)cc2)cc1	hcDAF12 agonist 9.0 | LXRb hcDAF ctr inactive | hcDAF12 conf inactive
COc1ccc(-c2ccc(C(=O)Nc3cccc(C(C)=O)c3)c3occc23)c(C)c1	none (no result: DAX1 inh-1)
Cc1nc2ccc(S(=O)(=O)NCC(=O)NCc3ccccc3Cl)cc2s1	none (no result: FXN GAA850 act, DAX1 inh-1)
Cc1ccc2oc(/N=C(\N)NC(=O)C3CC3)nc2c1	hcDAF12 agonist 6.6 | LXRb hcDAF ctr inactive | hcDAF12 conf 7.0
COc1cccc(OCc2ccc(Cl)cc2)c1C#N	hcDAF12 agonist 8.4, hgDAF-12 ag 12.3, ssDAF-12 act 1.7, DAX1 inh-1 4.8 | LXRb hcDAF ctr inactive | hcDAF12 conf 7.3
CCOC(=O)[C@]12CCCCC/C=C\1N(Cc1ccc(OC)cc1)C(=O)[C@H]2CC(=O)NCc1ccc(OC)c(OC)c1	none (no result: FXN GAA850 act, DAX1 inh-1)
COc1ccc(C(=O)n2nc(C)cc2Nc2ccccc2)cc1	hcDAF12 agonist 8.7, ssDAF-12 act 1.4 | LXRb hcDAF ctr inactive | hcDAF12 conf 9.6
COc1ccccc1C(=O)Nc1nnc(-c2ccc3c(c2)CCCC3)o1	none
Cc1ccc(NC(=O)c2ccc(NCCN)c([N+](=O)[O-])c2)cc1	hcDAF12 agonist 7.1 | LXRb hcDAF ctr inactive | hcDAF12 conf inactive
Cc1ccc(-c2csc(N/N=C/c3ccco3)n2)cc1	none
O=C(Nc1nc2ccccc2s1)C1CCCO1 (configuration not stated)	hcDAF12 agonist 7.5 | LXRb hcDAF ctr inactive | hcDAF12 conf 6.7
CCn1c(SCC(=O)Nc2cccc3ccccc23)nnc1-c1cccs1	none (no result: FXN GAA850 act, DAX1 inh-1)
Cc1ccc(-n2c3c(cc(C(=O)NC4CCSC4=O)c2=O)C(=O)CC(C)(C)C3)cc1 (configuration not stated)	hcDAF12 agonist 6.9 | LXRb hcDAF ctr inactive | hcDAF12 conf inactive
O=S1(=O)c2ccc(N3CCN(Cc4ccccc4F)CC3)cc2Oc2ccccc2CN1Cc1cn(Cc2ccc(C(F)(F)F)cc2)nn1	none (no result: FXN GAA850 act, DAX1 inh-1)
COc1ccc2c(c1)CCCN2C(=O)C1CCCN(S(=O)(=O)c2ccc(C(C)(C)C)cc2)C1 (configuration not stated)	none (no result: FXN GAA850 act, DAX1 inh-1)
Cc1cc(C(=O)COC(=O)Cc2n[nH]c(=O)c3ccccc23)c(C)n1-c1cccc(C(F)(F)F)c1	none
Cc1ccc(C(O)c2ncc(-c3ccc(F)cc3)[nH]2)c(C)c1 (configuration not stated)	none (no result: DAX1 inh-1)
Cc1cc(SCC(=O)c2cccs2)nc2ccccc12	hcDAF12 agonist 8.8 | LXRb hcDAF ctr inactive | hcDAF12 conf inactive
COC(=O)CCN(Cc1ccc(OC)cc1OC)S(=O)(=O)c1ccccc1Br	none (no result: FXN GAA850 act, DAX1 inh-1)
CCN(CC)CCn1c(=N)n(CC(=O)c2ccc(C)cc2)c2ccccc21	hcDAF12 agonist 8.2, ssDAF-12 act 1.2 | LXRb hcDAF ctr inactive | hcDAF12 conf inactive
CCOc1ccc(-n2c(SCC(=O)Nc3ccc(S(=O)(=O)Nc4cc(C)nc(C)n4)cc3)nnc2-c2ccco2)cc1	none (no result: FXN GAA850 act, DAX1 inh-1)
COc1ccccc1C(=O)NNC(=O)c1cccc(F)c1	hcDAF12 agonist 10.4, ssDAF-12 act 1.2, DAX1 inh-2 3.9 | LXRb hcDAF ctr inactive | hcDAF12 conf 11.0
CC(Sc1c[nH]c2ccccc12)C(=O)O (configuration not stated)	hcDAF12 agonist 8.5 | LXRb hcDAF ctr inactive | hcDAF12 conf inactive
FC(F)(F)c1nc2ccccc2c2nc3ccccc3n12	hcDAF12 agonist 8.3 | LXRb hcDAF ctr inactive | hcDAF12 conf inactive
COc1cccc(CC(=O)N2CCC(n3nccc3NC(=O)C3CCOC3)CC2)c1 (configuration not stated)	hcDAF12 agonist 6.9 | LXRb hcDAF ctr inactive | hcDAF12 conf inactive
CCS(=O)(=O)Nc1ccc(-c2nc3cccnc3s2)cc1	hcDAF12 agonist 6.9, hgDAF-12 ag 11 | LXRb hcDAF ctr inactive | hcDAF12 conf 7.7
O=C(Nc1ccccc1)c1cn(CCBr)cn1	hcDAF12 agonist 6.8, ssDAF-12 act 1.3 | LXRb hcDAF ctr inactive | hcDAF12 conf inactive
O=C1c2ccccc2C(=O)c2c(O)c(O)cc(O)c21	none
Cc1cc2ncc(-c3ncc(C(F)(F)F)cc3Cl)cn2n1	hcDAF12 agonist 8.3, hgDAF-12 ag 11.7 | LXRb hcDAF ctr inactive | hcDAF12 conf 6.7
CC(=O)c1ccc(N(C(=O)Cn2nnc(-c3ccccc3)n2)C(C(=O)NC2CCCCC2)c2ccccn2)cc1 (configuration not stated)	none
O=[N+]([O-])c1ccccc1-c1ccc(C(=S)N2CCCCC2)o1	hcDAF12 agonist 6.8 | LXRb hcDAF ctr inactive | hcDAF12 conf 7.0
O=C(CCC(=O)NCCCc1ccccc1)NCCCc1ccccc1	hcDAF12 agonist 7.7 | LXRb hcDAF ctr inactive | hcDAF12 conf inactive
Cc1cc(N2CCN(C(=O)OC(C)(C)C)C[C@H]2C)ccc1N1CCS(=O)(=O)CC1	none (no result: FXN GAA850 act, DAX1 inh-1)
COC(=O)[C@]12C[C@H](CC(=O)NCc3cccs3)C(=O)N(CCC3=CCCCC3)C1=C[C@H](C1CCCC1)O[C@@H]2C	none (no result: FXN GAA850 act, DAX1 inh-1)
CN1C2=N[C@@H](c3ccccc3)CC(=O)N2/C(=C\c2ccccc2)[C@H]1c1ccccc1	none (no result: FXN GAA850 act, DAX1 inh-1, DAX1 inh-2)
O=C(NC(=S)Nc1ccc(Br)cn1)c1cccs1	hcDAF12 agonist 12.9, hgDAF-12 ag 14.4, ssDAF-12 act 2.0, DAX1 inh-1 6.1 | LXRb hcDAF ctr inactive | hcDAF12 conf 12.0
O=S(=O)(O)c1ccc(N2N=C(c3ccccc3)CC2c2ccccc2)cc1 (configuration not stated)	hcDAF12 agonist 7.4 | LXRb hcDAF ctr inactive | hcDAF12 conf inactive
c1ccc2c(-c3nc4ncccc4o3)cccc2c1	hcDAF12 agonist 8.3 | LXRb hcDAF ctr inactive | hcDAF12 conf 5.6
Cc1ccc(O)c(NC(=O)c2noc3c2CCCCC3)c1	none
COC(=O)[C@]12C[C@H](CC(=O)NCCCN3CCCC3=O)C(=O)N(Cc3ccc4c(c3)OCO4)C1=C[C@H](COCc1ccccc1)O[C@@H]2C	none (no result: FXN GAA850 act, DAX1 inh-1)
CCC1CCC(NC(=O)Nc2cccc(OC)c2)CC1 (configuration not stated)	hcDAF12 agonist 12, hgDAF-12 ag 19 | LXRb hcDAF ctr inactive | hcDAF12 conf 6.2
Cc1nn(CCC(=O)NNC(=O)Nc2ccccc2F)c(C)c1[N+](=O)[O-]	none (no result: FXN GAA850 act, DAX1 inh-1)
O=c1c2cc(Cl)ccc2[nH]c(=S)n1Cc1cccs1	hcDAF12 agonist 6.7 | LXRb hcDAF ctr inactive | hcDAF12 conf inactive

Screening results deposited in PubChem BioAssay by The Scripps Research Institute Molecular Screening Center.
